Where “and” joins values, the source holds several entries; their conditions need not be identical. Equal entries are not always repeated. About 5,900 (2.8%) of roughly 210,000 compounds were called active. Where a call stands in place of a potency, no number is given. Another 5% or so got no clear call; they are omitted. The sample as a whole holds a higher share of actives than the screen did. Values without a mark were called inactive. Calls follow the shape of the dose curve; as a rule, active = well fitted activation curve with a large enough effect; inconclusive = small, poorly fitted or top-dose-only effect; inactive = no such curve, though single readings can be large or run the other way.

These results are taken from PubChem BioAssay AID1458 (National Center for Advancing Translational Sciences (NCATS), 2008).
Potency is read from the fitted curve at half-maximal effect.

The nature of this experiment: qHTS Assay for Enhancers of SMN2 Splice Variant Expression. Also: nearly all actives have a fitted effect of over 55% in size. As to conditions: HEK293 SMN2-luciferase splicing reporter, luminescence, 30-36 h; series mostly up to 46.1 µM. In outline: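 HEK293 cells carry an SMN2 […]–luciferase reporter in which exon 7 inclusion puts luciferase in frame. Cells were plated 10-12 h before compound addition, then incubated 30-36 h at 37C. ONE-Glo luminescence was read; sodium butyrate at 4.5 mM final served as control.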
For the compound `CCOC(=O)c1ccc(NC(=O)c2ncn(-c3ccccc3)n2)cc1`, the Potency result was “inactive”.

For `CCOC(=O)c1ccc(NC(=O)Cn2c(=O)n(-c3ccc(C)cc3)c(=O)c3c2cnn3C)cc1`, the Potency result is “inactive”.

In the case of `COc1ccc2nc(Nc3nc4cc5c(cc4s3)OCCO5)sc2c1`, the Potency is 20 µM (active).

On to `CCOC(=O)C1CCCN(C(=O)Cn2ncc3c(C)n(Cc4ccc(F)cc4)c(C)c3c2=O)C1` (stereo not drawn), for which the Potency entry is “inactive”.

For the compound `O=C(CSCc1ccccc1)N1CCc2ccccc21`, the Potency is 12.6 µM (active).

In the case of `COC(=O)c1ccccc1NS(=O)(=O)c1ccc2c(c1)CCCN2C(C)=O`, the Potency entry was “inactive”.

`COCn1c(COc2ccccc2)nc2ccccc21`: the Potency was 12.6 µM (active).

As for `COC(=O)c1ccc(CSc2ccccc2C)o1`, the Potency was 8.91 µM (active).

As for `COc1cc(Cl)c(C)cc1NC(=O)CCc1nc2cccnc2n1Cc1cccs1`, the Potency result is “inactive”.

`CCOc1ccc(S(=O)(=O)Nc2nc3cc(OC)ccc3s2)cc1`: the Potency entry is “inactive”.

For `CCOC(=O)c1sc2nc(SC)nc(-c3ccccc3)c2c1N`, the Potency entry is “inactive”.

`CN(C)S(=O)(=O)c1ccc2oc(SCC(=O)Nc3ccccc3F)nc2c1`: the Potency is 11.2 µM (active).

Consider `COc1cc(/C=C2/C(=O)ON=C2C)ccc1OCc1cccc(F)c1`, for which the Potency is 12.6 µM (active).

As to `Cn1c(=O)c(C(=O)O)nn(-c2ccccc2)c1=O`, the Potency entry is “inactive”.

For the compound `COc1ccc(-n2c(C)nc3c(cnn3-c3ccc(F)cc3)c2=O)cc1`, the Potency entry is “inactive”.

As for `Cc1ccc(-c2nnc(SC(C)C#N)n2N)cc1` (stereo not drawn), the Potency result is “inactive”.

For `CC(C)(C)c1cnnn1-c1ccc([N+](=O)[O-])cc1`, the Potency entry is “inactive”.

Consider `Cc1ccc(OCC(=O)Nc2ccc(S(=O)(=O)Nc3ccccn3)cc2)cc1`, for which the Potency result is “inactive”.

Regarding `Cc1ccc(C)c(Cn2c(=O)n(CCC(=O)NCc3ccc4c(c3)OCO4)c(=O)c3sccc32)c1`, the Potency result was “inactive”.

Take `COc1c(C)c2c(c(O)c1C/C=C(\C)CCC(=O)O)C(=O)OC2`: the Potency is 501 nM (active) and 631 nM (active) and 398 nM (active).

As for `Cn1c(=O)c2c(nc(SCC(=O)Nc3ccc(F)cc3)n2Cc2ccccc2)n(C)c1=O`, the Potency result is “inactive”.

In the case of `COc1ccc(/C=C/C(=O)N2CCCC2)cc1OC`, the Potency entry was “inactive”.

Regarding `CCN(CC)C(=O)c1ccc(O)c(OC)c1`, the Potency entry is “inactive”.

On to `CC(C)=CCN1CCC2(CCc3ccccc32)CC1`, for which the Potency result was “inactive”.

Take `CCc1ccc2oc(-c3ccc(C)c(NC(=O)/C=C/c4ccco4)c3)nc2c1`: the Potency result was “inactive”.

As to `Cc1cc(C)cc(NC(=O)Cn2c(=O)c3ccccc3n3nncc23)c1`, the Potency entry was “inactive”.

For `CCc1ccccc1NC(=O)N1CCC2(CC1)Oc1ccccc1C(=O)N2Cc1ccccc1F`, the Potency entry was “inactive”.

Turning to `c1ccc(CCc2nc(-c3ccncc3)no2)cc1`, the Potency result was “inactive”.

Regarding `Cn1c(=O)nc2n(-c3ccc(Br)cc3)c3cccc(Cl)c3cc-2c1=O`, the Potency result is “inactive”.

`Cc1ccc(NC(=O)NC(=O)CSc2nnc(-c3ccc(OC(F)F)cc3)n2N)c(C)c1`: the Potency result was “inactive”.

Turning to `Cc1c(NC(=O)c2cc(=O)c3ccccc3o2)c(=O)n(-c2ccccc2)n1C`, the Potency result is “inactive”.

Take `CCOc1ccc(CCNC(=O)c2csc3c2CCCCC3)cc1`: the Potency result was “inactive”.

`Cc1ccc(C(=O)CSc2nc3ccccc3c(=O)n2N)o1`: the Potency is 15.8 µM (active).

Consider `CN(Cc1ccccc1)C(=O)c1cn(C)c2ccc(S(=O)(=O)N(C)C3CCCCC3)cc2c1=O`, for which the Potency result is “inactive”.

On to `N#CC(=C1CCCC1)c1nc(-c2ccc(Cl)cc2)cs1`, for which the Potency entry was “inactive”.

As to `CCC(=O)NC(=Nc1nc2ccccc2s1)NC(=O)CC`, the Potency is 10 µM (active).

With `Cc1cc(NC(=O)c2ccc(-c3ccc(Cl)cc3)o2)cc(-c2nc3ncccc3o2)c1O`, the Potency entry was “inactive”.

Consider `O=C(NCc1ccc(F)cc1)c1ccc2nc(N3CCCCC3)sc2c1`, for which the Potency was 4.47 µM (active).

For `COc1ccc(-c2csc(N3CCN(Cc4ccc5c(c4)OCO5)CC3)n2)cc1`, the Potency entry was “inactive”.

With `Cc1ccn(-c2cccc(-n3ccc(C)n3)n2)n1`, the Potency was 7.94 µM (active).

With `Cc1nn(C)cc1C(=O)NNC(=S)Nc1ccc(Cl)cc1`, the Potency entry was “inactive”.

As for `COc1ccc(Cc2nc(-c3ccccn3)no2)cc1OC`, the Potency entry is “inactive”.

Regarding `Cc1ccc(CNC(=O)C2CCN(S(=O)(=O)c3ccc4nc5c(c(C(=O)O)c4c3)CC(C)CC5)CC2)cc1` (stereo not drawn), the Potency entry is “inactive”.

For the compound `O=C(CSc1cccc[n+]1[O-])c1ccc(Cl)cc1`, the Potency result was “inactive”.

As to `N/C(=N\OC(=O)c1ccc([N+](=O)[O-])cc1)c1ccccn1`, the Potency was 6.31 µM (active).

In the case of `COc1ccc(C(=O)NC(=S)Nc2ccc(Cl)cn2)cc1OC`, the Potency entry is “inactive”.

Consider `CC(C)c1nc(-c2ccccn2)no1`, for which the Potency result is “inactive”.

Turning to `CCN1CCc2nc3sc(C(=O)Nc4ccccc4OC(F)(F)F)c(N)c3cc2C1`, the Potency entry is “inactive”.

Regarding `COc1ccc(CCN2C(=O)N(c3cccc(OC)c3)C(=O)C2CC(=O)Nc2ccccc2)cc1` (stereo not drawn), the Potency entry is “inactive”.

In the case of `CCOc1ccc(NC(=O)N(CC(C)C)CC(C)C)cc1`, the Potency result was “inactive”.

For the compound `Cc1ccc(-c2noc(CSc3nnc(-c4ccc(Cl)cc4)n3C)n2)cc1`, the Potency entry is “inactive”.

Turning to `COc1ccc(-c2nn3c(-c4ccccc4)nnc3s2)cc1OC`, the Potency result is “inactive”.

Take `CC(C)c1ccc(NS(=O)(=O)c2ccc3[nH]cc(C(=O)NC4CCCC4)c(=O)c3c2)cc1`: the Potency entry was “inactive”.

Take `CC(C)Cn1c(-c2ccc(S(=O)(=O)N3CCOCC3)cc2)csc1=Nc1cc(Cl)ccc1Cl`: the Potency entry was “inactive”.

Take `COc1ccc2nc(Nc3nc4ccc(NC(C)=O)cc4s3)sc2c1`: the Potency result was “inactive”.

As for `COc1cccc2cc(-c3nc(Cl)c4c5c(sc4n3)CC(C)CC5)c(=O)oc12` (stereo not drawn), the Potency entry is “inactive”.

Consider `CCCCCn1c(=O)[nH]c2cc(C(=O)NCCN(C)CCCC)ccc2c1=O`, for which the Potency result was “inactive”.

With `COc1cccc(OC)c1C(=O)Nc1nnc(C(C)C)s1`, the Potency result was “inactive”.

As for `CC(C)N1CCC(NC(=O)Nc2ccccc2)CC1`, the Potency result is “inactive”.

Consider `CSc1ccc(CCNC(=O)c2cnn(-c3ccccc3)c2-n2cccc2)cc1`, for which the Potency entry is “inactive”.

As for `COc1ccc(-c2cn3ccsc3n2)cc1`, the Potency was 15.8 µM (active).

Regarding `Cc1ccc(-n2ncc3c(Nc4cccc(C(=O)O)c4)ncnc32)cc1`, the Potency is 14.1 µM (active) and 11.2 µM (active).

On to `CC(C)Nc1nnc(SCC(=O)c2c[nH]c3ccccc23)s1`, for which the activity change, positive = activation was -12.7% [at 1.84 µM].

`Cc1sc(C2C(C#N)=C(N)N(c3cccc(Cl)c3)C3=C2C(=O)CCC3)cc1CN1CCOCC1` (stereo not drawn): the Potency result was “inactive”.

Consider `Cc1ccc(N/C=C/C(=O)c2ccccc2)cc1C`, for which the Potency is 2.51 µM (active).

For the compound `Cc1ccccc1C(=O)Nc1sc2c(c1C(=O)N1CCC(C)CC1)CCCC2`, the Potency entry is “inactive”.

With `CC(C)(C)NS(=O)(=O)c1ccc(NC(=O)NC2CCCCC2)cc1`, the Potency result is “inactive”.

Consider `COc1ccc(C(=O)Nc2ccc(CN3CCOCC3)cc2)cc1`, for which the Potency result was “inactive”.

Take `O=C(Nc1cccc(NC(=O)c2ccc(Br)cc2)c1)c1ccccc1`: the Potency entry is “inactive”.

Regarding `Cc1n[nH]c(C)c1S(=O)(=O)N1CCCC(C(=O)Nc2ccc(Br)cc2)C1` (stereo not drawn), the Potency entry is “inactive”.

Regarding `COc1ccc(-c2nc(CCNC(=O)c3ccc(Br)o3)cs2)cc1`, the Potency entry was “inactive”.

For `CC(=O)c1c(C)n(S(=O)(=O)c2ccc(Cl)cc2)c2ccc(NS(=O)(=O)c3ccc(Cl)cc3)cc12`, the Potency result was “inactive”.

Consider `COc1cccc(NC(=O)CC2C(=O)NCCN2C(=S)Nc2ccc(F)cc2)c1` (stereo not drawn), for which the Potency result was “inactive”.

Consider `CCOC(=O)c1c(NC(=O)c2cc(CC)on2)sc(C(C)=O)c1C`, for which the Potency result was “inactive”.

For the compound `CC(C)C12CN3CC(C(C)C)(CN(C1)C3c1ccc(OCc3ccccc3)cc1)C2=O` (stereo not drawn), the Potency result is “inactive”.

As to `CCCc1ccc(-c2csc(NC(=O)Cc3cccs3)n2)cc1`, the Potency result was “inactive”.

`CCCN1CCN(CCCNC(=O)CN2C(=O)COc3ccccc32)CC1`: the Potency entry was “inactive”.

`O=C(Nc1cc(N2CCOCC2)ncn1)NC1(C(F)(F)F)Oc2ccc(Cl)cc2O1` (stereo not drawn): the Potency was 20 µM (active).

Consider `Cc1ccc(CCNC(=O)c2ccc3c(c2)N(Cc2cc(C)ccc2C)C(=O)c2ccccc2S3=O)cc1` (stereo not drawn), for which the Potency entry is “inactive”.

`Cc1c(C(=O)NCc2ccccc2Br)oc2ccc3c(c12)C(=O)CC(C)(C)O3`: the Potency entry is “inactive”.

Regarding `COc1ccc(-c2c(C)nn3c(N4CCC(C(=O)NCCC(C)C)CC4)cc(C)nc23)cc1OC`, the Potency result is “inactive”.

Regarding `Cc1ccc2c(c1)-c1c(cnn1CC(=O)Nc1ccccc1C#N)CO2`, the Potency entry was “inactive”.

Consider `CC(C)CC(=O)N/C(N)=N/c1nc2ccccc2s1`, for which the Potency is 11.2 µM (active).

As to `N#C/C(=C\c1ccccc1F)c1nc2ccccc2c(=O)[nH]1`, the Potency entry is “inactive”.

For the compound `O=C(c1cccs1)N1CCC(c2nc3ccccc3s2)CC1`, the Potency result was “inactive”.

In the case of `Cc1ccc(C(=O)NC2CCN(C(=O)N3CCOCC3)CC2)cc1`, the Potency entry was “inactive”.

As to `O=C(NC1CCN(Cc2ccccc2)CC1)c1ccc(Cn2c(=O)c3ccccc3n(Cc3cccc(F)c3)c2=O)cc1`, the Potency result was “inactive”.

In the case of `Cc1cc(NC(=O)c2cnn3cccnc23)n(-c2ccccc2)n1`, the Potency entry is “inactive”.

Take `CCOC(=O)CSc1nnc(-c2cccc(Br)c2)o1`: the Potency entry is “inactive”.

Regarding `c1c2c(cc3sc(N4CCCCC4)nc13)OCCO2`, the Potency was 0.501 µM (active).

Regarding `Cc1cccc(CSc2nc3ccncc3n2CC(=O)N(C)C2CCCCC2)c1`, the Potency entry is “inactive”.

Consider `COc1ccc(Nc2ncc(F)c(N3CCOCC3)n2)cc1`, for which the Potency was 10 µM (active).

Regarding `CO[C@@]12[C@@H](COC(N)=O)C3=C(C(=O)C(C)=C(N)C3=O)N1C[C@@H]1N[C@@H]12`, the Potency entry was “inactive”.

For the compound `Cc1nc2cc(NC(=O)NCc3ccccc3)ccc2o1`, the Potency result was “inactive”.

On to `COc1ccc2c(c1)Cc1sc(NC(=O)c3ccccc3Br)nc1-2`, for which the Potency entry is “inactive”.

`Cc1ccc(-c2noc(CN3CCN(Cc4ccccc4)CC3)n2)cc1`: the Potency entry was “inactive”.

Regarding `O=C(CCOc1ccccc1)NCc1ccccc1`, the Potency result was “inactive”.

Turning to `CCOCCCNC(=O)c1cn(CC)c2ccc(S(=O)(=O)N3CCc4ccccc4C3)cc2c1=O`, the Potency entry was “inactive”.

For the compound `FC(F)(F)c1cc(Nc2nc3ccccc3c3nncn23)ccc1Cl`, the Potency entry is “inactive”.

In the case of `CS(=O)(=O)NCc1ccc(C(=O)NCc2ccccc2)cc1`, the Potency entry is “inactive”.

With `CCOC(=O)c1c(NC(=O)/C(C#N)=C/c2ccccc2)sc2c1CCC2`, the Potency result was “inactive”.

In the case of `O=C(Nc1ccn(Cc2ccccc2)n1)c1cccc(F)c1`, the Potency was 2.82 µM (active).

On to `CCSc1nnc(-c2cc3c(s2)-c2ccccc2CC3)o1`, for which the Potency was 15.8 µM (active).
